Assay results as given in PubChem BioAssay AID1053117 (Broad Institute, 2014).
Entries with a potency or affinity are not part of this list. Values without a mark were called inactive.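 The calls were made as follows: active = compounds lowering cell ATP signal with a fitted half-effect dose at most twice the top valid dose; inconclusive = flat curve with 30 to 70% signal loss, or bad fit; inactive = wrong direction, flat within 30%, or weaker than limit.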

Assay: viability loss in HEK293 kidney cells – cell-based, cherry-picks, set 5, cytotoxicity control, dose response (AID 1053117);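 also: more negative means greater loss of ATP signal and more cytotoxicity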
Conditions: HEK293T viability, CellTiter-Glo ATP luminescence, 72 h; series mostly up to 26 µM; activity change, negative = cytotoxicity: at the top concentration

SMILES | activity change, negative = cytotoxicity
Cc1ccc(S(=O)(=O)N2CC[C@@H]3[C@@H](CO)Nc4ccc(-c5cccc(C(=O)N(C)C)c5)cc4[C@@H]32)cc1 | -5.67%
CC(NC(=O)CSc1ccc(S(=O)(=O)N2CCOCC2)cn1)c1ccc(Cl)cc1Cl (stereo not drawn) | -20.9%
Cc1ccc([N+](=O)[O-])cc1NC(=O)CN(C(=O)c1ccccc1Cl)C1CCCCC1 | -5.77%
CN(C)C(=O)c1ccc(-c2ccc3c(c2)[C@H]2[C@H](CCN2C(=O)c2ccc(F)cc2)[C@@H](CO)N3C)cc1 | -39.6% [at 23.5 µM]
C[C@@H]1CN([C@H](C)CO)C(=O)c2cc(NC(=O)CCCN(C)C)ccc2O[C@@H]1CN(C)Cc1ccc(-c2ccccc2)cc1 | -8.69%
COCC(=O)Nc1ccc2c(c1)C(=O)N(C)[C@@H]1CC[C@@H](CC(=O)NCc3ccccc3Cl)O[C@H]1CO2 | -10.4% [at 23.5 µM]
C[C@@H]1CN([C@@H](C)CO)C(=O)c2cc(-c3ccccc3)cnc2O[C@@H]1CN(C)C(=O)c1cccc(F)c1 | -7.36%
C[C@@H]1CN([C@H](C)CO)C(=O)c2cc(NC(=O)CCCN(C)C)ccc2O[C@H]1CN(C)Cc1ccc(-c2ccccc2)cc1 | -10.5%
COCC(=O)Nc1ccc2c(c1)C(=O)N(C)[C@H]1CC[C@H](CC(=O)NCc3ccccc3Cl)O[C@@H]1CO2 | -13.8% [at 23.5 µM]
Cc1ccc(O)c(-c2cc(-c3cccc(Br)c3)n[nH]2)c1 | 6.7%
Cc1cccc(NC(=O)c2ccc(C3SCC(=O)N3CCc3ccccc3)cc2)c1 (stereo not drawn) | -18.7%
N#C[C@@H]1[C@@H](c2ccccc2C2=CCCCC2)[C@H](CO)N1S(=O)(=O)c1ccccc1 | -3.7%
COC(=O)C[C@H]1CC[C@@H]2[C@@H](COc3ccc(NC(=O)Cc4cccs4)cc3C(=O)N2C)O1 | -12.4%
N#Cc1ccc(-c2ccc3c(c2)[C@@H]2[C@@H](CCN2S(=O)(=O)c2cccc(F)c2)[C@@H](CO)N3)cc1 | -14.5% [at 23.5 µM]
O=C(OCC(O)C(O)COC(=O)c1ccccc1)c1ccccc1 (stereo not drawn) | -13.8%
CCc1ccc(NC(=O)CSc2nnc(-c3ccco3)o2)cc1 | -13.1%
CCOC(=O)c1cnc(SCc2nc(N)nc(Nc3ccc(OC)cc3)n2)nc1N | -16.9%

SMILES | activity change, negative = cytotoxicity
Cc1ccc(S(=O)(=O)N2CC3(C)CN(S(=O)(=O)c4ccc(C)cc4)CC(C)(C2)C3=O)cc1 | -8.44%
Cc1oc2ccc(O)cc2c1C(=O)c1ccc(Br)cc1 | -12.3%
C[C@@H]1CN([C@H](C)CO)C(=O)c2cc(-c3ccccc3)cnc2O[C@H]1CN(C)C(=O)c1cccc(F)c1 | -9.1%
COC(=O)C[C@H]1CC[C@@H]2[C@H](COc3ccc(NC(=O)Cc4cccs4)cc3C(=O)N2C)O1 | -0.923% [at 23.5 µM]
COc1ccccc1CC(=O)OC(C)C(=O)Nc1ccc(S(=O)(=O)N2CCCCC2)cc1 (stereo not drawn) | 1.81%
O=C(CN1CCCC1)Nc1ccc(Oc2ccc(NC(=O)CN3CCCC3)cc2)cc1 | -22.4%
Nc1c(C(=O)NCc2ccco2)nnn1Cc1ccccc1 | -12.2%
COc1ccc(-c2csc(CCn3nc(C)cc3C)n2)cc1OC | -15.6%
C[C@H]1CN([C@@H](C)CO)C(=O)c2cc(NC(=O)CCCN(C)C)ccc2O[C@H]1CN(C)Cc1ccc(-c2ccccc2)cc1 | -8.58%
C[C@H](O)C#Cc1ccc2c(c1)O[C@@H](CN(C)C)[C@H](C)CN([C@H](C)CO)S2(=O)=O | -11.2%
C[C@@H]1CN([C@@H](C)CO)C(=O)c2cc(NC(=O)CCCN(C)C)ccc2O[C@@H]1CN(C)Cc1ccc(-c2ccccc2)cc1 | -15.1% [at 23.5 µM]
COc1ccc(CN(C2CCCC2)S(=O)(=O)c2ccc(-n3cnnn3)cc2)cc1OC | -7.47%
Cn1cc([N+](=O)[O-])c(C(=O)Nc2cc(Oc3ccccc3)cc([N+](=O)[O-])c2)n1 | -11.3%
C[C@H]1CN([C@@H](C)CO)C(=O)c2cc(NC(=O)CCCN(C)C)ccc2O[C@@H]1CN(C)Cc1ccc(-c2ccccc2)cc1 | -15.9%
Cc1cccc(N2CCN(S(=O)(=O)c3cn(C)cn3)CC2)c1C | 0.767%
COC(=O)c1c(NC(=O)CN2CCN(c3ccccc3Cl)CC2)sc(C)c1C | -32.1%
